PubChem BioAssay (Tox21)
Results filed as inconclusive are left out. Active and inactive are the calls of the source. Unless noted, calls follow the shape of the full dose curve.

Assays:
[1] = qHTS assay to identify small molecule agonists of the sonic hedgehog signaling (Shh) pathway (AID 1259368);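 also: NIH/3T3-derived 3T3Gli1-Luc cells carrying a stable Gli1-driven firefly luciferase reporter; series mostly up to about 92 µM; nearly all actives have a fitted effect of over 15% in size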
How it was run: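 Luminescent signal was taken as a measure of Gli1-controlled luciferase expression in stably transfected NIH/3T3-derived cells that had been treated for 24 hr with compounds delivered in DMSO.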

[2] = qHTS assay to identify small molecule antagonists of the sonic hedgehog signaling (Shh) pathway (AID 1259369); also: nearly all actives have a fitted effect of over 45% in size
How it was run: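 Screening used 3T3Gli1-Luc cells at 2,000 per well, compounds delivered in DMSO, and conditioned medium as agonist stimulus; plates incubated 24hr at 37 C and 5% CO2 before a 30min luciferase step.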

[3] = molecular target: Estrogen receptor beta (Homo sapiens) (UniProt Q92731); assay: qHTS assay to identify small molecule agonists of the estrogen receptor beta (ER-beta) signaling pathway (AID 1259377; active = well fitted activation curve with a large enough effect in the signal ratio in the repeat runs, not every such curve was filed as active; the % refers to the signal ratio)
How it was run: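 ER-beta-UAS-bla HEK293T (GripTite) cells carrying a UAS-driven beta-lactamase reporter, in medium with 2% charcoal-stripped FBS, were exposed to compounds for 16 hr at 37C; LiveBLAzer B/G FRET substrate was then added and fluorescence read after 2 hours at room temperature.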

[4] = molecular target: Estrogen receptor beta (Homo sapiens) (UniProt Q92731); assay: qHTS assay to identify small molecule antagonists of the estrogen receptor beta (ER-beta) signaling pathway (AID 1259378; active = well fitted inhibition curve with a large enough effect in the signal ratio in the repeat runs, not every such curve was filed as active; the % refers to the signal ratio; also: potency is read from the fitted curve at half-maximal effect)
How it was run: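 ER-beta-UAS-bla HEK293T cells in 2% charcoal-stripped FBS medium treated with compound plus 1nM final 17-beta-estradiol for 16 hr at 37C. Beta-lactamase reporter read by FRET substrate fluorescence after 2 hours at room temperature.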

[5] = qHTS assay to identify small molecule agonists of the androgen receptor (AR) signaling pathway in the presence of an antagonist - cell viability counter screen (AID 1259379; active = well fitted curve in the direction sought with a large enough effect in the repeat runs; an effect the other way counts as inactive or inconclusive;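 also: MDA-kb2 human breast cancer cells carrying an MMTV luciferase reporter; series mostly up to about 92 µM; nearly all actives have a fitted effect of over 25% in size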)
How it was run: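 In MDA-kb2 cells (human breast carcinoma, MMTV-luciferase), compounds at 15 concentrations plus 3.0uM nilutamide; 16 hr, 37C, 0% CO2; CellTiter-Fluor fluorescence read for viability.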

[6] = qHTS assay to identify small molecule agonists of the estrogen receptor beta (ER-beta) signaling pathway - cell viability counter screen (AID 1259380; active = well fitted curve in the direction sought with a large enough effect in the repeat runs; an effect the other way counts as inactive or inconclusive; also: nearly all actives have a fitted effect of over 30% in size; also: potency is read from the fitted curve at half-maximal effect)
How it was run: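 Viability of ER-beta-UAS-bla HEK293T cells was determined by CellTiter-Glo luminescence following 16 hr treatment with test compounds at 37C.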

[7] = molecular target: Androgen receptor (Homo sapiens) (UniProt P10275); assay: qHTS assay to identify small molecule agonists of the androgen receptor (AR) signaling pathway in the presence of an antagonist (AID 1259381); also: nearly all actives have a fitted effect of over 15% in size
How it was run: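 Here, 15-concentration compound series were pin-transferred onto MDA-kb2 MMTV-luciferase cells already dosed with nilutamide (3.0uM final). After 16hr at 37C, ONE-Glo was added and luminescence read 30min later at room temperature.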

[8] = qHTS assay to identify small molecule agonists or antagonists of the thyroid stimulating hormone receptor (TSHR) signaling pathway - wild type cell line counter screen (AID 1259384)
How it was run: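 Wild-type Hek293 cells, 800/well, 18 h at 37C, then compound with Ro20-1724 for 30 min RT. cAMP by HTRF (cAMP-d2/anti-cAMP cryptate), 1 h RT, fluorescence read. 15 concentrations, triplicates.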

[9] = qHTS assay to identify small molecule antagonists of the estrogen receptor beta (ER-beta) signaling pathway - cell viability counter screen (AID 1259382; active = well fitted curve in the direction sought with a large enough effect in the repeat runs; an effect the other way counts as inactive or inconclusive; also: series mostly up to about 92 µM; nearly all actives have a fitted effect of over 55% in size)
How it was run: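 Tox21 10K library tested in qHTS format on ER-beta-bla HEK293T cells stimulated with 1nM E2; 16 hr treatment at 37C. Same-well CellTiter-Glo luminescence served as the cell viability measure.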

[10] = molecular target: Estrogen receptor (Homo sapiens) (UniProt P03372); assay: qHTS assay to identify small molecule agonists of the estrogen receptor alpha (ER-alpha) signaling pathway in the presence of an antagonist (AID 1259383); also: top concentration of the series differs between compounds; nearly all actives have a fitted effect of over 15% in size
How it was run: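 In VM7Luc4E2 cells, 4,000 per well, compounds at 15 concentrations were co-incubated 22hr at 37C with 10.0nM final ICI-182,780. Luminescence from the stably transfected 4×ERE-luciferase reporter was recorded 30min after ONE-Glo addition.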

Measured: Potency

Chain of Androgen receptor (Homo sapiens) (P10275 whole entry, looked up): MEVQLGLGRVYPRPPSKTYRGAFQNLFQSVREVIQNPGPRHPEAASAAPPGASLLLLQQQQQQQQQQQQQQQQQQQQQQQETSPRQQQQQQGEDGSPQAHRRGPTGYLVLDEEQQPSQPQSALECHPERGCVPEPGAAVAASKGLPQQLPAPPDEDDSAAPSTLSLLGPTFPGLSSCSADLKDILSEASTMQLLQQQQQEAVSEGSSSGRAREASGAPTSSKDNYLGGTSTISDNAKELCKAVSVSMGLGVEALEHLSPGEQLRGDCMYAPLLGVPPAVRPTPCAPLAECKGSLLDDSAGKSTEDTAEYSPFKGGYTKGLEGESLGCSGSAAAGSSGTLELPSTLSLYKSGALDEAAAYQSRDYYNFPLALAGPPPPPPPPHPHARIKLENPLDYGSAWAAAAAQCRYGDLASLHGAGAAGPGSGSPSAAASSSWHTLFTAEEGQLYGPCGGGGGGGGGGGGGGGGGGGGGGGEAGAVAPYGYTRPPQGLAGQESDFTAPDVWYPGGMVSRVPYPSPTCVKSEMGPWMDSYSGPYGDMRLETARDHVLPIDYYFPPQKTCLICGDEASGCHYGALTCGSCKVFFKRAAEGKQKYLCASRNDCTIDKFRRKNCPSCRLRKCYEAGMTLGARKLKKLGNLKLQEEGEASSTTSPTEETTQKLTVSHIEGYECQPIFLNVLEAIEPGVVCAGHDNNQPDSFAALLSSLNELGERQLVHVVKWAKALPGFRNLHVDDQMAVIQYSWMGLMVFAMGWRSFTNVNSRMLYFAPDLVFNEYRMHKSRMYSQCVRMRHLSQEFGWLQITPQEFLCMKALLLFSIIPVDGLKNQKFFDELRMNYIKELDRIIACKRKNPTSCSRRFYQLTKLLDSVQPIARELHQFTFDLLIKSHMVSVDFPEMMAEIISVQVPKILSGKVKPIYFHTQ
Chain of Estrogen receptor (Homo sapiens) (P03372 whole entry, looked up): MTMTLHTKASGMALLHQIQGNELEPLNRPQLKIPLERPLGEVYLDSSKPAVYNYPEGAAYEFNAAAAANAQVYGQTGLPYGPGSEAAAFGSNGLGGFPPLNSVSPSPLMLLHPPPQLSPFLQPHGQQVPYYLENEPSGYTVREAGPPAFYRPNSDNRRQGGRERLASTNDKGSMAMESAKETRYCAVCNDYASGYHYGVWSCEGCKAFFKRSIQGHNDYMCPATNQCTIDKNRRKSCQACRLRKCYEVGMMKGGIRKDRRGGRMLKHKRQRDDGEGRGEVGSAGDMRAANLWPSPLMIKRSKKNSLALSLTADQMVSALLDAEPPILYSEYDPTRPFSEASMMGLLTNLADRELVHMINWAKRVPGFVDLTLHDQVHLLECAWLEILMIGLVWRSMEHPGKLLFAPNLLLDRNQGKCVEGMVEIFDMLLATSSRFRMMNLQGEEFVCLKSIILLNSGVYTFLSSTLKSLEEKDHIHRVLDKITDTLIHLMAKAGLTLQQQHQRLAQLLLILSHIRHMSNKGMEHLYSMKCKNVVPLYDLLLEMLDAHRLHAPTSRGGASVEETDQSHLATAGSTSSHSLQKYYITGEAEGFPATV
Chain of Estrogen receptor beta (Homo sapiens) (Q92731 whole entry, looked up): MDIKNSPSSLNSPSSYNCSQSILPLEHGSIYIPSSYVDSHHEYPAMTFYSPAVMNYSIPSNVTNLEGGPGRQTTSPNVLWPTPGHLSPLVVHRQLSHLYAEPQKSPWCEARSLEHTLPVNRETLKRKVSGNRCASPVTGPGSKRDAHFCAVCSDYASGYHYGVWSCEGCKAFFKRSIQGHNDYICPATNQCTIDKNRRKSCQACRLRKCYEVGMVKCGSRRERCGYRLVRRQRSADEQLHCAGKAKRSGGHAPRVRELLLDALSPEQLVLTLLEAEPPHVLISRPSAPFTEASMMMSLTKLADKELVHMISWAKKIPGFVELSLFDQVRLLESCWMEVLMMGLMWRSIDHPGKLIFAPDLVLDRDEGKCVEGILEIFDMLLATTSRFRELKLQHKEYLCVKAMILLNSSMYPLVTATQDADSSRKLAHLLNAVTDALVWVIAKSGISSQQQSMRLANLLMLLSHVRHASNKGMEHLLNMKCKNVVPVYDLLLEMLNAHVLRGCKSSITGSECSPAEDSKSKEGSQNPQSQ

O=C1c2ccccc2C(=O)C1c1ccc(Br)cc1
inactive: [1] | [2] | [3] | [4] | [5] | [6] | [7] | [8]

OC1(c2ccccc2)CCNCC1
inactive: [1] | [2] | [3] | [4] | [5] | [6] | [7] | [9] | [8]

Cc1[nH]cnc1CN1CCc2c(c3ccccc3n2C)C1=O
inactive: [1] | [2] | [3] | [4] | [5] | [6] | [8]

Cc1ccc(C(C)(C)O)cc1
inactive: [1] | [2] | [3] | [4] | [5] | [6] | [9] | [10] | [8]

CCC1(CO)COCOC1
inactive: [1] | [2] | [3] | [4] | [5] | [6] | [9] | [10] | [8]

CC1=C(CC=O)C(C)(C)CCC1
inactive: [1] | [2] | [3] | [4] | [5] | [6] | [9] | [8]

O=C1Cc2cc(Cl)ccc2N1
inactive: [1] | [2] | [3] | [4] | [5] | [6] | [7] | [9] | [8]

CCCCN(CCCC)C(C(N)=O)c1ccc(OC)cc1 (stereo unspecified)
inactive: [1] | [2] | [3] | [4] | [5] | [6] | [9] | [10]

O=C1Cc2ccccc2N1c1c(Cl)cccc1Cl
active: [4] 54.5 µM | [6] 19.3 µM
inactive: [1] | [2] | [3] | [7] | [9] | [10] | [8]

C[C@@H](O)[C@H]1C(=O)N2C(C(=O)O)=C([C@H]3CCCO3)S[C@H]12
inactive: [1] | [2] | [3] | [4] | [5] | [6] | [7] | [9] | [10] | [8]

CCN(CC)CCNC(=O)COc1ccc(OC)cc1
inactive: [1] | [2] | [3] | [4] | [5] | [6]

CCC(=O)OC
inactive: [1] | [2] | [3] | [4] | [5] | [6] | [7] | [9] | [10] | [8]

CCCC(=O)C(=O)O
inactive: [1] | [2] | [3] | [4] | [5] | [6] | [9] | [8]

Nc1ncnc2c1ncn2[C@H]1CC[C@@H](CO)O1
inactive: [1] | [2] | [3] | [4] | [5] | [6] | [9] | [10] | [8]

O[C@@H]1CO[C@H]2[C@@H]1OC[C@@H]2O
inactive: [1] | [2] | [3] | [4] | [5] | [6] | [9] | [10] | [8]

CN(C)CCN1C(=O)c2ccccc2N(C)c2ccccc21
inactive: [1] | [2] | [3] | [4] | [5] | [6] | [9] | [10] | [8]

CC(=O)c1ccc([N+](=O)[O-])cc1
inactive: [1] | [2] | [3] | [4] | [5] | [6] | [9] | [8]

Cc1ccccc1S
inactive: [1] | [2] | [3] | [4] | [5] | [6] | [10] | [8]

CCOC(=O)c1ccc(C#Cc2ccc3c(c2)C(C)(C)CCS3)nc1
inactive: [1] | [2] | [3] | [4] | [5] | [6] | [8]

CCCCCCCCCI
inactive: [1] | [2] | [3] | [4] | [5] | [6] | [9] | [10] | [8]

CCC1NC(=O)c2cc(S(N)(=O)=O)c(Cl)cc2N1 (stereo unspecified)
inactive: [1] | [2] | [3] | [4] | [5] | [9] | [8]

CCCCCCC(C)(C)C(=O)O
inactive: [1] | [2] | [3] | [4] | [6] | [7] | [9] | [10] | [8]

Cc1ccc(CO)cc1
inactive: [1] | [2] | [3] | [4] | [5] | [6] | [9] | [10] | [8]

CC[N+](CC)(CCNC(=O)C(=O)NCC[N+](CC)(CC)Cc1ccccc1Cl)Cc1ccccc1Cl
inactive: [1] | [2] | [3] | [4] | [5] | [6] | [9]
